This is part of a sample that, as a whole, favours compounds with a hit. Of some 83,000 tested, about 20% had one in any assay.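 Single-concentration screen, 48 h exposure, 96-well plates. Endpoint: percent growth. Below 10 = active.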 Unmarked numbers belong to inactive results. Activity calls are given as the source filed them.
What was measured:
Assay in all cases: NCI-60 one-dose screen, 48 h (100 = growth as untreated, 0 = no growth, -100 = all killed)
Conditions in all cases: 10 µM unless noted
[1] = test system: NCI-H23 lung
[2] = test system: NCI-H226 lung
[3] = test system: NCI-H322M lung
[4] = test system: HOP-62 NSCLC
[5] = test system: NCI-H460 lung
[6] = test system: HOP-92 NSCLC
[7] = test system: NCI-H522 lung
[8] = test system: A549/ATCC NSCLC
[9] = test system: 786-0 renal
[10] = test system: COLO 205 colon

SMILES	growth [1]	growth [2]	growth [3]	growth [4]	growth [5]	growth [6]	growth [7]	growth [8]	growth [9]	growth [10]
CCOC(=O)c1ccc(N2NC(=O)/C(=C/c3ccc([N+](=O)[O-])o3)C2=O)cc1	108%	120%	99.8%	109%	111%	105%	60.7%	-1.33% (active)	116%	129%
CCN(CC)CCCCCCNc1cc(OC)c(Cl)c2cccnc12	76.9%	78.7%	92.7%	69.1%	83.9%	58.8%	81.1%	96.7%	73.9%	55.1%
Cc1c2c(c(C)c3c1oc1cc(O)ccc13)C(=O)N(CCN1CCCCC1)C2=O	94.6%	88.5%	85.9%	80%	38.7%	92.4%	94.1%	81.2%	71.7%	85.8%
NC(N)=Nc1nc2ccccc2n2c1nc1ccccc12	36.3%	56.7%	43.7%	40.4%	8.12% (active)	56.6%	16.1%	17.7%	33.5%	30.3%
COc1ccc(NC(=O)CSc2nnc(-c3cc(-c4ccc(S(N)(=O)=O)cc4)nc4ccccc34)n2-c2ccccc2)cc1	102%	77.5%	93.8%	85.7%	91%	62.2%	78%	90.9%	88.4%	95.5%
C=C1C(=O)O[C@H]2[C@H]1CC/C(COC(=O)C(=O)c1cn(C)c3ccc(OC)cc13)=C\CC[C@@]1(C)O[C@@H]21	-36.1% (active)	-67.5% (active)	-62.2% (active)	-45.9% (active)	-76.3% (active)	-72.3% (active)	-61.4% (active)	-62% (active)	-87.4% (active)	-57% (active)
COc1ccc2[nH]c(O)c(/C=c3/cc4c(c(-c5ccc(F)c(OC)c5)n3)=Nc3ccccc3-4)c2c1	61.1%	90.7%	89.1%	88.6%	-21.9% (active)	57.5%	67%	52.8%	-59% (active)	84.8%
COc1ccc(S(=O)(=O)NCCNc2nccc(-c3c(-c4cccc(F)c4)nc4sccn34)n2)cc1	56.3%	28.1%	63%	73.4%	29%	71.8%	48.1%	22.5%	43.1%	21.7%
COC(=O)[C@]12CC[C@@H](C)[C@H](C)[C@@H]1C1=CC[C@@H]3[C@@]4(C)C(C=O)=C[C@@](C)(COC(C)=O)[C@@H]4C(=O)C[C@@]3(C)[C@]1(C)CC2	34.2%	38.7%	77.2%	50.1%	18.8%	47.7%	12.9%	14.2%	37.3%	-9.64% (active)
COc1ccc(-c2nc3c(c(=O)n2C(C)=O)C(c2ccc(Cl)cc2)c2sc4c(Cl)cccc4c2O3)cc1 (stereo not given)	3.67% (active)	15.8%	-5.66% (active)	-5.72% (active)	-10.8% (active)	-15.7% (active)	-45.6% (active)	-55% (active)	-50.1% (active)	-62.3% (active)
COc1cc(C(=O)c2cc(C)c3[nH]c4ccc(Cl)cc4c3c2C)cc(OC)c1OC	13.8%	54.8%	33%	40%	4.97% (active)	38.6%	35.5%	19.6%	19.6%	11%
COc1cc(-c2nc(N3CCN(C)CC3)c3ccccc3n2)cc(OC)c1OC	74.4%	66.2%	84.4%	47.3%	84.5%	44.3%	8.58% (active)	72.5%	47.5%	81.5%
COc1cc(-c2n/c(=C\c3c(O)[nH]c4ccc(Cl)cc34)cc3c2=Nc2ccccc2-3)cc(OC)c1OC	-2.92% (active)	62.6%	68%	-8.81% (active)	-38% (active)	-25.4% (active)	-0.596% (active)	-39.4% (active)	-37.1% (active)	8.86% (active)
